SMILES strings stand for the structures. Out of some 320,000 compounds screened, about 1,100 (0.34%) were called active. What follows is part of a selection rich in actives, with near analogues and random picks from the rest. A number with no mark means an inactive call.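 The calls were made as follows: active = GFP response vs DMSO above a set limit, about the screen mean plus 3 SD (cut at about 150% in these data); inconclusive = under 70 cell events counted for the yeast strain; inactive = the rest.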

A short description of the experiment: modulators of LAP4-GFP expression in yeast, primary screen, S. cerevisiae, multiplex flow cytometry, MLPCN library (AID 2023). To be noted: 3 h, at 10 µM, hits give high values, median GFP as percent of DMSO wells.
As to `Cc1ccc(C(=O)N2CCCC(c3ccccc3)=N2)cc1`, the GFP response vs DMSO was 107%. Consider `C#CCOCCOCCOCCNc1nc(N2CCN(C(=O)CCCCCCCCCCNC(=O)[C@H]([C@@H](C)CC)n3cc(CCCCN=C(N)N)nn3)CC2)nc(N2CCN(C(=O)CCCCCCCCCCNC(=O)[C@H](CO)n3cc(CCCSC)nn3)CC2)n1`, for which the GFP response vs DMSO was 135%.

For `CCOC(=O)N1CCN(S(=O)(=O)c2ccc(Br)cc2)CC1`, the GFP response vs DMSO was 108%. Turning to `Cc1ccc2nsnc2c1NC(=O)c1ccccc1[N+](=O)[O-]`, the GFP response vs DMSO is 93.2%.

As to `Clc1ccccc1CSc1nnc(-c2ccco2)c(-c2ccco2)n1`, the GFP response vs DMSO was 186% (active).

In the case of `Cc1cccc(NC(=S)N2CCCC(c3nc4ccccc4[nH]3)C2)c1` (stereo unspecified), the GFP response vs DMSO was 93.9%. Regarding `O=C(Nc1nnc(-c2ccc(Cl)cc2)o1)c1ccccc1Br`, the GFP response vs DMSO was 159% (active).

On to `Cc1ccc(NC(=O)Cn2c(=O)n(CCC(=O)NC3CCN(Cc4ccccc4)CC3)c(=O)c3ccccc32)cc1`, for which the GFP response vs DMSO was 94.3%. For `CCCC(=O)Nc1ncnc2c1ncn2[C@@H]1O[C@@H]2OP(=O)(O)OC[C@H]2[C@H]1OC(=O)CCC` the value was 103%; for `O=C(Nc1nnc(-c2ccccc2)o1)c1cc(-c2cccs2)nc2ccccc12`, 112%; for `COc1ccc(C)cc1N(CC(=O)NC(C)c1ccccc1)S(C)(=O)=O` (stereo unspecified), 80.6%.

Take `Oc1c(CN2CCCC2)cc(COCc2ccccc2)c2cccnc12`: the GFP response vs DMSO was 105%. For the compound `Cc1cccc(N)c1SC1CCCCC1O` (stereo unspecified), the GFP response vs DMSO is 92.2%. For `CC1(C)CC(=O)C2=C(C1)N=C1SCCC(=O)N1C2c1ccc(C(F)(F)F)cc1` (stereo unspecified), the GFP response vs DMSO was 98.2%. Turning to `O=C(O[C@@H]1[C@H](Cc2ccccc2)NS(=O)(=O)[C@H]2C[C@@H]3C=C[C@]12O3)c1ccccc1Br`, the GFP response vs DMSO was 97.1%. For the compound `COc1ccc(Cn2c(-c3ccc(Cl)cc3)c[n+]3ccccc23)cc1`, the GFP response vs DMSO was 101%.

Turning to `COc1ccc(C(=O)NC(=S)NNC(=O)CCc2ccccc2)cc1`, the GFP response vs DMSO was 195% (active). `Cc1cccc(NS(=O)(=O)c2ccc(C(=O)NCC(C)(C)N3CCOCC3)cc2)c1C`: the GFP response vs DMSO was 103%. `Cc1ccc(C(CNC(=O)Nc2ccccc2)N2CCN(C)CC2)cc1` (stereo unspecified): the GFP response vs DMSO is 102%. As for `O=C(NC1CCCCC1)c1ccc(-c2ccc(Cl)cc2)o1`, the GFP response vs DMSO is 118%. For `COc1ccc(-n2nc(C(=O)NCC(=O)N3CCCCCC3)c3ccccc3c2=O)cc1Cl` the value was 112%; for `Cc1cc(O)c(Sc2ccccc2)c(=O)o1`, 109%.

Consider `CCCCC(=O)Nc1ccc2c(c1)C(=O)NC2=O`, for which the GFP response vs DMSO is 107%. As to `CN(c1cccc(NC(=O)Nc2ccc(Cl)cc2)c1)S(C)(=O)=O`, the GFP response vs DMSO was 107%. For `O=C(c1ccc(N2CCOCC2)c([N+](=O)[O-])c1)N1CCN(c2ccccc2F)CC1`, the GFP response vs DMSO is 96%.

As for `CCOc1ccc(NC(=O)CN(C)C(=O)COc2cccc(CC)c2)cc1OCC`, the GFP response vs DMSO is 100%. Consider `O=C(Nc1ccc(Br)cn1)c1ccc([N+](=O)[O-])o1`, for which the GFP response vs DMSO was 105%. To `COC(=O)Nc1ccc(S(=O)(=O)N2CCN(CCN3C(=O)C4C5C=CC(C5)C4C3=O)CC2)cc1` (stereo unspecified) belongs 95.9%. For `CN(c1ccccc1)c1ccc(/C=c2\s/c(=C(/C#N)C(=O)C(C)(C)C)n(Cc3ccco3)c2=O)cc1` the value was 377% (active); for `CCn1c(=O)c([N+](=O)[O-])c(NCc2ccc3c(c2)OCO3)c2ccccc21`, 101%; for `COc1ccc(C2(c3ccc(OC)cc3)NC(=O)N(CC(=O)Nc3cc(C)on3)C2=O)cc1`, 92.2%.

With `COc1ccc(C)cc1NC(=O)CN(C)S(=O)(=O)c1ccc2c(c1)n(C)c(=O)c(=O)n2C`, the GFP response vs DMSO is 94.1%. Take `CC(C)c1nc(SCC(=O)Nc2cccc(C(=O)O)c2)c2c3c(sc2n1)CCCC3`: the GFP response vs DMSO is 99.7%. Take `Cc1cc(C)nc(SCC(=O)c2ccc(Cl)cc2)n1`: the GFP response vs DMSO was 91.3%. Regarding `CC(C)CC1(C)NC(=O)N(CC(=O)Nc2ccc3c(c2)OCCO3)C1=O` (stereo unspecified), the GFP response vs DMSO was 95.9%. Regarding `CC(C)Oc1ccc(S(=O)(=O)N2CCOCC2)cc1NC(=O)C1CSC2(C)CCC(=O)N12` (stereo unspecified), the GFP response vs DMSO was 106%. In the case of `Cc1nnsc1C(=O)N/N=C/c1ccccc1Cl`, the GFP response vs DMSO is 106%. Regarding `CCOc1ccc(/C=N/NC(N)=S)cc1`, the GFP response vs DMSO is 109%. As to `CC1CC2=C(CC1/C=N/NC(N)=S)C(C)(C)CCC2` (stereo unspecified), the GFP response vs DMSO was 154% (active).

On to `CCCCNc1c(-c2cccc(Sc3ccc(OC)cc3)c2)nc2ccccn12`, for which the GFP response vs DMSO was 151% (active). Turning to `CCN1/C(=C/c2ccc3ccc(C)cc3[n+]2CC)Sc2ccccc21`, the GFP response vs DMSO was 319% [may fluoresce green] (active). For `CCCCN1C(=O)c2ccc(C(=O)Nc3ccc(S(=O)(=O)N(C)C)cc3)cc2C1=O` the value was 93.7%.

`O=C(/C=C/Sc1ncn[nH]1)c1ccc(Cl)cc1`: the GFP response vs DMSO was 219% (active).

As to `Oc1ccc2ccccc2c1N=Nc1nccs1`, the GFP response vs DMSO is 165% (active). Regarding `O=c1[nH]c(CSc2ccccc2)nc2c1oc1ccccc12`, the GFP response vs DMSO is 107%. Consider `CN(C)S(=O)(=O)c1cc(C(=O)Nc2ccn(C)n2)c(Cl)cc1Cl`, for which the GFP response vs DMSO is 6410% [may fluoresce green] (active). On to `COc1ccc(C(=O)NC(=S)NNC(=O)c2c(-c3ccccc3)noc2C)cc1`, for which the GFP response vs DMSO is 102%.

`CCC(=O)N1CCC(C(N)=O)(N2CCCCC2)CC1`: the GFP response vs DMSO was 95.6%. To `COC(=O)c1ccc(-c2noc(CN(Cc3ccccn3)CC3CCCO3)n2)cc1` (stereo unspecified) belongs 98.4%; to `COc1ccc(NC(=O)/C(Cl)=C(/Cl)S(=O)Cc2ccc(C)cc2)cn1` (stereo unspecified), 201% (active); to `Cc1ccc(C(=O)Nc2ccn(C)n2)cc1`, 101%. `C[C@H](NC(=O)C1CC(=O)N(c2ccc3c(c2)OCO3)C1)C(=O)NCc1ccco1` (stereo partly specified): the GFP response vs DMSO is 94%. As to `Cc1cccc(NC(=O)c2ccc([N+](=O)[O-])o2)c1`, the GFP response vs DMSO was 151% (active). In the case of `COc1ccc2c(c1)O/C(=C\c1ccccc1O)C2=O`, the GFP response vs DMSO is 108%. For the compound `S=C(NCc1ccco1)NCc1ccccc1Cl`, the GFP response vs DMSO was 85.2%.

Consider `O=C(O)CN1c2cccc3cccc(c23)S1(=O)=O`, for which the GFP response vs DMSO is 92.9%. Turning to `CCC(C)n1[nH]c(=O)cc1N` (stereo unspecified), the GFP response vs DMSO is 92.7%. With `C[C@@H](CN1CCC[C@H]1CN1C(N)=NC[C@@H]1Cc1ccccc1)N1C[C@@H](Cc2ccccc2)N(CCCC2CCCC2)C1=N`, the GFP response vs DMSO is 96.6%.

As for `Cc1ccc(CSCC(N)C(=O)O)cc1` (stereo unspecified), the GFP response vs DMSO is 97%.

On to `CC(C)C(=O)Nc1c2c(nn1-c1ccccc1)CSC2`, for which the GFP response vs DMSO is 104%. Regarding `CC(NC(=O)COc1cccnc1[N+](=O)[O-])c1ccc(Cl)cc1Cl` (stereo unspecified), the GFP response vs DMSO is 116%.

The record behind these values is PubChem BioAssay AID2023 (NMMLSC, 2009).
